Compound activity (PubChem)
14-3-3 Bad inh = disrupts binding of bovine 14-3-3 zeta to phospho-Bad peptide | inhibition, % at 21.7 µM | actives 0.71% (n = 220,000) | AID 781 | TR-FRET 14-3-3zeta/Dy647-pBad peptide displacement, 1 h;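 active = inhibition above about 70%, limit read from the data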
Target sequence (P63103 whole entry, looked up): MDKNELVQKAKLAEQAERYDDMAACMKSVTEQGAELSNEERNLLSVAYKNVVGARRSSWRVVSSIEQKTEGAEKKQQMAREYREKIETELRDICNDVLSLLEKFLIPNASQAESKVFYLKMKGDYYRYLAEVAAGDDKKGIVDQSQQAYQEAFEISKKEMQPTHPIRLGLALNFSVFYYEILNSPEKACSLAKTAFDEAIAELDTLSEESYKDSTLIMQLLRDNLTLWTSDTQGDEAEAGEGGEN
Mcl1-Bid inh = Mcl-1/Bid interaction inhibition; Q07820; TR-FRET Mcl-1/Bid-Dy647 peptide binding, 1536-well; inhibition, % at 21.7 µM; actives 0.97% (n = 220,000);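 active = compounds that cut the binding signal by more than half at the single screening dose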;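 note: His-tagged Mcl-1 with europium anti-His antibody binding Bid BH3 peptide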
Target sequence (Q07820 whole entry, looked up): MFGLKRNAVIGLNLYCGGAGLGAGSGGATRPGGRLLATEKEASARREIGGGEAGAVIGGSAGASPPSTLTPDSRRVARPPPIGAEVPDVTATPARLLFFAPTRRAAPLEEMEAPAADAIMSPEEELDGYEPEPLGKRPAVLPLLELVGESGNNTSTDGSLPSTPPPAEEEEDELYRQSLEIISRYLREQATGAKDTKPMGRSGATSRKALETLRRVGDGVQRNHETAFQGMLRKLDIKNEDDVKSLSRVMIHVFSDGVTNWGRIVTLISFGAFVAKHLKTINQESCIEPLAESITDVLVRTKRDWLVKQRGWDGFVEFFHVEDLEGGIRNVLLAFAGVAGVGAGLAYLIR
Mcl-1 Bim block = inhibitors of Bim-Mcl-1 interaction, human; Q07820; Bead-based flow cytometry, Bim peptide-Mcl-1 binding; inhibition, % at 10 µM; actives 0.1% (n = 190,000); in the data active = inhibition above about 40%
Hck Nef HTS = inhibitors of human Hck kinase activated by Nef | Recombinant Hck-YEEI plus Nef, Z-Lyte FRET kinase assay | AID 463187 | actives 0.68% (n = 220,000) | inhibition, % at 20 µM;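 active = Hck-Nef kinase inhibition above about 50%, limit read from the data; inactive = inhibition below that limit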
eIF4E 4G PPI = eIF4E/eIF4G interaction inhibition in translation initiation; AID 782; TR-FRET eIF4E-eIF4GI(517-606) binding, 2 h; inhibition, % at 21.7 µM; actives 0.37% (n = 220,000);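 active = inhibition above about 30%, limit read from the data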
Mcl1 Noxa PPI = Mcl-1/Noxa interaction inhibition; AID 1022; Q07820; inhibition, % at 21.7 µM; actives 1.5% (n = 220,000); TR-FRET Mcl-1/Noxa peptide binding, 2 h;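 active = compounds that cut the protein-peptide binding signal by more than 50% relative to plate controls in a single-dose test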;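 note: His-tagged Mcl-1 with rhodamine Noxa BH3 peptide and terbium anti-His antibody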
Each line names hits and unclear results; the compound was inactive in the other large screens; [ ] = remark or other dose. This is a sample that favours compounds with a hit; in the whole collection about 3.5% have one here.

Cc1c(NC(=O)CN2CCN(c3ccccc3)CC2)c(=O)n(-c2ccccc2)n1C	none
CCn1nc([N+](=O)[O-])c(C(C#N)c2nc3cc(C(F)(F)F)ccc3s2)c(Cl)c1=O (stereo not drawn)	Mcl1 Noxa PPI 90 (no result: 14-3-3 Bad inh, eIF4E 4G PPI)
CN(C)CCCNc1oc(-c2ccccc2)nc1C#N	Mcl1 Noxa PPI 53.3
CC(C)OCCCn1c(-c2ccco2)nc2nc3ccccc3nc21	Hck Nef HTS 131.5
O=C(SCC(O)C(O)CS)c1cccs1 (stereo not drawn)	none (no result: Mcl-1 Bim block)
O=C(Nc1ccc(O)c(-c2nc3ccccc3s2)c1)c1cc(=O)c2ccccc2o1	14-3-3 Bad inh 76, Mcl1-Bid inh 52, Mcl1 Noxa PPI 51
O=C(c1ccccc1)N1CCN(C(=O)c2ccccc2)CC1	none
Cc1ccc(NC(=O)C2Cc3ccccc3CN2C(=O)c2ccccc2)cc1Cl (stereo not drawn)	none
N=c1c(C(=O)NCc2ccco2)cc2c(=O)n3ccccc3nc2n1Cc1ccccc1	none
O/N=C(\c1ccc(Cl)cc1Cl)c1ncc(C(F)(F)F)cc1Cl	none
CCOC(=O)C1(CC)CC(CSc2nc3ccccc3[nH]2)OC1=O (stereo not drawn)	14-3-3 Bad inh 72
Cc1cccc(-c2cc(C(=O)Nc3ccc4c(c3)OCCO4)c3ccccc3n2)c1	none
Cc1ccsc1C=Nc1ccc(O)cc1	none
CC(=O)Nc1ccc2nc3c(=O)n(C)c(=O)n(C)c3nc2c1	Mcl1 Noxa PPI 58 (no result: Mcl-1 Bim block)
CCc1[nH]c(=S)c(C#N)c(-c2ccccc2)c1C(=O)OC	none
CCC(C)[C@H](NC(=O)Nc1ccccc1F)C(=O)O (stereo partly drawn)	Mcl1-Bid inh 85 (no result: Mcl-1 Bim block)
COc1cccc(NC(=O)Nc2nnc(N3C(C)CCCC3C)s2)c1 (stereo not drawn)	none (no result: Mcl-1 Bim block)
O=C(NCc1ccco1)c1ccc2nc3sc4c(c3c(=O)n2c1)CCCC4	Mcl1 Noxa PPI 67.8
N#Cc1cc(-c2ccc(Cl)cc2)cnc1Sc1ccc(F)cc1	none
O=C(Nc1ccccc1[N+](=O)[O-])C1=C(O)CCn2c1nc1ccccc12	Mcl1 Noxa PPI 72 (no result: 14-3-3 Bad inh, eIF4E 4G PPI)
COCCCn1c(=N)c(C(=O)NC2CCCCC2)cc2c(=O)n3ccccc3nc21	Hck Nef HTS active
COc1ccccc1N1C(=O)C(Cl)=C(Nc2ccccc2O)C1=O	Mcl1 Noxa PPI 76
Cc1c(/C(O)=C2/C(=O)C(=O)N(CCN(C)C)C2c2ccc(C(C)C)cc2)cnn1-c1ccccc1 (stereo not drawn)	14-3-3 Bad inh 88 (no result: Mcl-1 Bim block)
COc1ccc2c(c1)O[C@H](c1ccc3c(c1)OCO3)[C@@H](OC(=O)Nc1cc(OC)c(OC)c(OC)c1)C2=O	14-3-3 Bad inh 81[fluorescence artefact?]
CCOC(=O)C1CCN(C(=S)NC2CC3C=CC2C3)CC1 (stereo not drawn)	none (no result: Mcl-1 Bim block)
CCOC(=O)Cc1csc(NC(=O)c2sc3nc4ccc(CC)cc4cc3c2N)n1	Mcl1-Bid inh 91.5, Mcl1 Noxa PPI 88.7
Cc1cc(C)nc(N(C#N)S(=O)(=O)c2ccccc2Cl)n1	Mcl1-Bid inh 89.2
COc1nnc(-c2ccccc2)s1	none
O=C(O)CSc1nc2sc3c(c2c(=O)n1-c1ccccc1)CCC3	none (no result: Mcl-1 Bim block)
COc1ccc(C(=O)Nc2ccccc2C(N)=O)cc1	eIF4E 4G PPI 100[fluorescence artefact?]
Oc1ccc(N=Cc2ccc(O)c(O)c2)cc1	14-3-3 Bad inh 85.9[fluorescence artefact?], Mcl1 Noxa PPI 66.7
CCOc1ccc2nc(Cl)c(C3CC(c4ccccc4)=NN3C(=O)c3ccco3)cc2c1 (stereo not drawn)	none
CCCC1C2C(=O)N(c3ccc(OC)cc3)C(=O)C2ON1c1ccccc1 (stereo not drawn)	14-3-3 Bad inh 90
O=C(NCc1cccnc1)/C(=C/c1ccc(-c2cccc(Cl)c2)o1)S(=O)(=O)c1ccccc1	Mcl1-Bid inh 57
CCOC(=O)c1ccc(NC(=S)N(CCCN2CCCC(C)C2)Cc2ccco2)cc1 (stereo not drawn)	none
C=CCn1c(=NC(=O)C2COc3ccccc3O2)sc2cccc(OC)c21 (stereo not drawn)	none (no result: Mcl-1 Bim block)
Cc1cc(Br)ccc1NC(=O)CN1C(=O)C2C3CC(c4ccccc4)C(C3)C2C1=O (stereo not drawn)	none
COc1cccc(C(=O)OCc2ccccc2C#N)c1O	none
CN(Cc1ccccc1)C(=O)C1CCCN(Cc2ccc(Cl)cc2)C1 (stereo not drawn)	14-3-3 Bad inh 75.6
O=[N+]([O-])c1c(NCCO)cc(N2CCC3(CC2)OCCO3)c2nonc12	none
CC(C)OC(=O)Nc1ccc2c(c1)N(C(=O)N1CCN(C)CC1)c1ccccc1CC2	Mcl1 Noxa PPI 51 (no result: Mcl-1 Bim block)
O=C(/C=C/c1ccccc1)c1cc(Br)ccc(=O)c1O	none
O=C(Cn1ncn2c(cc3ccccc32)c1=O)NCc1ccco1	Mcl1 Noxa PPI 69
COc1ccc(CN(CCCN2CCOCC2)C(=O)Nc2ccccc2)cc1OC	none
O=C(COC(=O)Cn1cnc2ccccc21)Nc1ccc2c(c1)C(=O)c1ccccc1C2=O	Mcl1-Bid inh 65, Mcl1 Noxa PPI 84
COC(=O)Cc1nnc(Nc2cccc(C)c2)c2ccccc12	none (no result: Mcl-1 Bim block)
Cc1ccc(NC(=O)NC(=O)CN2C(=O)NC3(CCCCCCC3)C2=O)c(C)c1	14-3-3 Bad inh 71.4
COC(=O)CC1C(=O)NCCN1C(=O)Nc1ccc(Cl)cc1 (stereo not drawn)	none
COc1ccc(-c2nnc(Nc3nc4c(OC)cccc4s3)o2)c(OC)c1	none (no result: 14-3-3 Bad inh, eIF4E 4G PPI)
COc1cc(/C=C2\C(=O)N(c3ccc(NC(C)=O)cc3)N=C2c2ccccc2)ccc1O	Mcl1 Noxa PPI 58
CCN(CC)C(=O)C1CCCN(Cc2ccccc2)C1 (stereo not drawn)	14-3-3 Bad inh 79.7
O=C(c1ccco1)N(CCC(c1ccccc1)c1ccco1)Cc1ccco1 (stereo not drawn)	Mcl1 Noxa PPI 62
Cc1[nH]c(=S)c(C#N)c(-c2ccccc2)c1C(=O)Nc1ccccc1	eIF4E 4G PPI 32.2 (no result: Mcl-1 Bim block)
COc1ccc(/C=C2\C(=O)N(c3nc(-c4ccc(Br)cc4)cs3)N=C2c2ccccc2)cc1	none (no result: 14-3-3 Bad inh, Mcl1-Bid inh, Mcl-1 Bim block, eIF4E 4G PPI, Mcl1 Noxa PPI)
C=C(C)C(=O)Nc1cccc(C2=NOC3(C2)C[C@@H](C(N)=O)N(C(=O)CCCCC)C3)c1 (stereo partly drawn)	Mcl1 Noxa PPI 69 (no result: Mcl-1 Bim block)
CSc1cccc(NC(=S)N(Cc2ccc(C)cc2)Cc2cccnc2)c1	eIF4E 4G PPI 87
O=C(NCc1ccccc1)C(=O)Nc1nc(C23CC4CC(CC(C4)C2)C3)cs1	Mcl-1 Bim block 83.0
CCn1c(SCC(=O)Nc2cc(C)on2)nc2sc3c(c2c1=O)CCCC3	Hck Nef HTS 53
CCn1c(Cc2ccccc2)nnc1SCC(=O)Nc1ccccc1O	none
COc1cccc(NC(=O)Nc2ccncc2)c1	none
Cc1cccc(Cn2c(C)nc3c(N)c(C)c(C)cc32)c1	Mcl1-Bid inh 90.6
O=C(CCCN1C(=O)/C(=C\c2cccs2)SC1=S)Nc1cccc(C(=O)O)c1	none
Cc1cc(C)n(-c2nnc3n2N=C(c2ccccc2)CS3)n1	eIF4E 4G PPI 41.7
COC(=O)Cc1c(C)c2ccc(OC(=O)c3ccccc3)cc2oc1=O	Hck Nef HTS 56
Nc1nnc(CC(=O)N2CCCCC2)s1	eIF4E 4G PPI 45.9
CC(C)n1cnc2cc(NCc3ccccc3O)ccc21	none (no result: Mcl-1 Bim block)
